This passage reports Potency results from PubChem BioAssay (NCATS).

Experiment [1] is described as follows: qHTS of pediatric cancer cell lines to identify multiple opportunities for drug repurposing: Primary screen for Saos-2 cells (AID 1347097). Also: nearly all actives have a fitted effect of over 40% in size. Also: potency is read from the fitted curve at half-maximal effect. An outline of the steps: (§1)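 Cells seeded at 500-1,000 cells/well in growth media, rested 5 hours at 37 degrees C, 5% CO2, then dosed; MIPE compounds at 11-point (from 0.78 nM) and NPC at 8-point (from 0.59 nM) final concentrations. Viability by CellTiter-Glo luminescence after 48 hours.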

A short description of experiment [2]: qHTS of pediatric cancer cell lines to identify multiple opportunities for drug repurposing: Primary screen for SK-N-SH cells (AID 1347098). Also: nearly all actives have a fitted effect of over 65% in size. Also: potency is read from the fitted curve at half-maximal effect. The gist of the method:
(§2)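 Cells (500-1,000/well) rested 5 h, then received compounds for 48 h; metabolically active cells were measured by CellTiter-Glo luminescence. Final concentrations spanned up to 46 µM (MIPE, 11-point) or 0.59 nM-46 µM (NPC, 8-point) in primary screens, 11-point in follow-ups.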

The nature of experiment [3]: qHTS of pediatric cancer cell lines to identify multiple opportunities for drug repurposing: Primary screen for NB1643 cells (AID 1347099). Also: nearly all actives have a fitted effect of over 50% in size. Also: potency is read from the fitted curve at half-maximal effect. An outline of the steps:
as §1

Experiment [4] in a line: qHTS of pediatric cancer cell lines to identify multiple opportunities for drug repurposing: Primary screen for LAN-5 cells (AID 1347100). Also: potency is read from the fitted curve at half-maximal effect. The gist of the method: as §2
In general terms: In qHTS, concentration-response curves come from the screen itself.

Experiment [5] in a line: qHTS of pediatric cancer cell lines to identify multiple opportunities for drug repurposing: Primary screen for BT-12 cells (AID 1347101). Also: nearly all actives have a fitted effect of over 25% in size. Also: potency is read from the fitted curve at half-maximal effect. An outline of the steps: as §2
A short description of experiment [6]: qHTS of pediatric cancer cell lines to identify multiple opportunities for drug repurposing: Primary screen for Rh18 cells (AID 1347102). Also: nearly all actives have a fitted effect of over 65% in size. Also: potency is read from the fitted curve at half-maximal effect. An outline of the steps:
as §2

A short description of experiment [7]: qHTS of pediatric cancer cell lines to identify multiple opportunities for drug repurposing: Primary screen for RD cells (AID 1347104). Also: nearly all actives have a fitted effect of over 55% in size. Also: potency is read from the fitted curve at half-maximal effect. An outline of the steps:
as §1

Experiment [8] in a line: qHTS of pediatric cancer cell lines to identify multiple opportunities for drug repurposing: Primary screen for MG 63 (6-TG R) cells (AID 1347105). Also: nearly all actives have a fitted effect of over 50% in size. Also: potency is read from the fitted curve at half-maximal effect. The gist of the method: as §1
Experiment [9] is described as follows: qHTS of pediatric cancer cell lines to identify multiple opportunities for drug repurposing: Primary screen for control Hh wild type fibroblast cells (AID 1347106). Also: nearly all actives have a fitted effect of over 55% in size. Also: potency is read from the fitted curve at half-maximal effect. The gist of the method:
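Viability after 48 h compound treatment at 37C, 500-1,000 cells/well, read as ATP luminescence with CellTiter-Glo. Primary screens used 11-point (MIPE, 0.78 nM-46 µM) or 8-point (NPC, 0.59 nM-46 µM) final concentrations; follow-up screens used 11-point dilutions.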

Experiment [10] is described as follows: qHTS of pediatric cancer cell lines to identify multiple opportunities for drug repurposing: Primary screen for Rh30 cells (AID 1347107). Also: series mostly up to about 46 µM; nearly all actives have a fitted effect of over 75% in size. The gist of the method: as §2
Experiment [11] can be described thus: qHTS of pediatric cancer cell lines to identify multiple opportunities for drug repurposing: Primary screen for Rh41 cells (AID 1347108). Also: nearly all actives have a fitted effect of over 70% in size. Also: potency is read from the fitted curve at half-maximal effect. The gist of the method:
as §1

A short description of experiment [12]: qHTS of pediatric cancer cell lines to identify multiple opportunities for drug repurposing: Primary screen for OHS-50 cells (AID 1347103). Also: nearly all actives have a fitted effect of over 40% in size. Also: potency is read from the fitted curve at half-maximal effect. An outline of the steps: as §2
Experiment [13] is described as follows: qHTS of pediatric cancer cell lines to identify multiple opportunities for drug repurposing: Confirmatory screen for A673 cells (AID 1347110).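 Also: cells exposed to compound for 48 h before the viability read; nearly all actives have a fitted effect of over 65% in size.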 Also: potency is read from the fitted curve at half-maximal effect. An outline of the steps: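 Cells plated at 500-1,000/well were treated five hours later with multi-point dilutions up to 46 µM final. After two days, CellTiter-Glo was added and luminescence read.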
A short description of experiment [14]: qHTS of pediatric cancer cell lines to identify multiple opportunities for drug repurposing: Confirmatory screen for SK-N-MC cells (AID 1347111).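 Also: cells exposed to compound for 48 h before the readout; nearly all actives have a fitted effect of over 70% in size.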 Also: potency is read from the fitted curve at half-maximal effect. An outline of the steps:
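Seed 500-1,000 cells/well; rest 5 h at 37 degrees C. Pin-transfer compounds, 11-point titration. Incubate 48 h. Add CellTiter-Glo, 15 min RT, read luminescence.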

Experiment [15] can be described thus: qHTS of pediatric cancer cell lines to identify multiple opportunities for drug repurposing: Confirmatory screen for LAN-5 cells (AID 1347113). Also: nearly all actives have a fitted effect of over 65% in size. Also: potency is read from the fitted curve at half-maximal effect. An outline of the steps:
as §2

A short description of experiment [16]: qHTS of pediatric cancer cell lines to identify multiple opportunities for drug repurposing: Confirmatory screen for DAOY cells (AID 1347114). Also: nearly all actives have a fitted effect of over 65% in size. An outline of the steps: (§3)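 Viability measured as metabolically active cells via CellTiter-Glo luminescence following 48 hours of compound exposure, 11-point dilutions in confirmatory testing. 500-1,000 cells/well plated 5 hours before dosing; controls were DMSO and 2.3 µM bortezomib.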

The nature of experiment [17]: qHTS of pediatric cancer cell lines to identify multiple opportunities for drug repurposing: Confirmatory screen for SJ-GBM2 cells (AID 1347116). Also: nearly all actives have a fitted effect of over 60% in size. Also: potency is read from the fitted curve at half-maximal effect. The gist of the method: as §3
The nature of experiment [18]: qHTS of pediatric cancer cell lines to identify multiple opportunities for drug repurposing: Confirmatory screen for BT-37 cells (AID 1347117). Also: nearly all actives have a fitted effect of over 55% in size. Also: potency is read from the fitted curve at half-maximal effect. The gist of the method:
as §2

Experiment [19] can be described thus: qHTS of pediatric cancer cell lines to identify multiple opportunities for drug repurposing: Confirmatory screen for NB-EBc1 cells (AID 1347115).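 Also: cells exposed to compound for 48 h before the viability read; nearly all actives have a fitted effect of over 45% in size.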 The gist of the method:
as §2

The nature of experiment [20]: qHTS of pediatric cancer cell lines to identify multiple opportunities for drug repurposing: Confirmatory screen for MG 63 (6-TG R) cells (AID 1347119). Also: nearly all actives have a fitted effect of over 55% in size. An outline of the steps:
as §2

Results filed as inconclusive are left out. Unmarked numbers belong to inactive results. Active and inactive are the calls of the source. Calls follow the shape of the dose curve; as a rule, active = well fitted curve in the direction sought with a large enough effect; inconclusive = small, poorly fitted or top-dose-only effect, or another doubt; inactive = no such curve, though single readings can be large; an effect the other way counts as inactive or inconclusive.

In the case of `CN=C(NC#N)NCCSCc1csc(N=C(N)N)n1`, the Potency entry in [1], in [2], in experiment [3], in [4], in experiment [5] and in experiment [6] was “inactive” each time. For the same molecule, the Potency entry in experiment [7], in experiment [8], in experiment [9], in experiment [10] and in experiment [11] was “inactive” throughout.

Turning to `COc1cccc(OC)c1C(=O)N[C@@H]1C(=O)N2[C@@H]1SC(C)(C)[C@@H]2C(=O)O`, the Potency entry in [1], in experiment [2], in experiment [3], in experiment [4], in [5] and in experiment [6] was “inactive” each time. Also, the Potency entry in experiment [12], in experiment [7], in [8], in experiment [9] and in experiment [11] was “inactive” in each case.

For the molecule `CC(C)(CO)[C@@H](O)C(=O)NCCCO`, the Potency result in experiment [1], in [2], in [3], in [4], in experiment [5] and in experiment [6] was “inactive” in each case. For the same molecule, the Potency entry in experiment [12], in experiment [7], in experiment [9], in [10] and in experiment [11] was “inactive” throughout.

Turning to `Cc1ccc(C(=O)C(C)CN2CCCCC2)cc1` (stereo unspecified), the Potency entry in [1], in experiment [2], in experiment [3], in [4], in experiment [5] and in [6] was “inactive” each time. The Potency entry in experiment [12], in experiment [7], in experiment [8], in [9] and in experiment [11] was “inactive” throughout.

Turning to `NCCCC[C@H](N[C@@H](CCc1ccccc1)C(=O)O)C(=O)N1CCC[C@H]1C(=O)O`, the Potency result in experiment [1], in [2], in [3], in experiment [4], in experiment [5] and in experiment [6] was “inactive” in each case. The Potency entry in experiment [12], in [7], in experiment [8], in [9] and in [11] was “inactive” each time.

In the case of `CN(C)C(=S)SC(=S)N(C)C`, the Potency is 1060 nM (active) in experiment [1]; 1940 nM (active) in experiment [2]; 2990 nM (active) in experiment [3]; 1330 nM (active) in experiment [4]; 1230 nM (active) in [5]; 1880 nM (active) in experiment [6]. In addition, the Potency in experiment [12] was 8710 nM (active); in [7], 944 nM (active); in [8] it was 4220 nM (active); in experiment [9] it was 1190 nM (active); in experiment [11], 944 nM (active); in [13] it was 2610 nM (active). Besides, the Potency in experiment [14] was 2930 nM (active); in [15], 3690 nM (active); in experiment [18] it was 3690 nM (active). The Potency entry in [16] and in [17] was “inactive” in each case.

On to `O=c1[nH]c(=O)n([C@H]2C[C@H](O)[C@@H](CO)O2)cc1C(F)(F)F`, for which the Potency entry in experiment [1], in experiment [2], in experiment [3], in [6], in [7] and in experiment [8] was “inactive” each time. Also, the Potency entry in experiment [9] is “inactive”. The Potency in [4] is 1330 nM (active); in [5] it was 13800 nM (active).

Take `CC(=O)OCC(=O)[C@@]12N=C(C)O[C@@H]1C[C@H]1[C@@H]3CCC4=CC(=O)C=C[C@]4(C)[C@H]3[C@@H](O)C[C@@]12C`: the Potency entry in experiment [1], in [2], in experiment [3], in experiment [4], in [5] and in experiment [6] was “inactive” in each case. The Potency entry in experiment [12], in experiment [7], in experiment [8], in experiment [9], in experiment [10] and in [11] was “inactive” throughout. The Potency entry in experiment [16] was “inactive”. The Potency in experiment [13] was 293 nM (active); in [14], 261 nM (active); in [15], 1470 nM (active); in [17], 1040 nM (active); in experiment [18], 657 nM (active).

As to `NCCC(O)(P(=O)(O)O)P(=O)(O)O`, the Potency entry in experiment [1], in [2], in experiment [3], in experiment [4], in [5] and in experiment [6] was “inactive” in each case. For the same molecule, the Potency result in experiment [7], in [8], in experiment [9], in experiment [10] and in experiment [11] was “inactive” each time.

For the molecule `NC(=O)c1cc[n+](CC2=C(C(=O)[O-])N3C(=O)[C@@H](NC(=O)Cc4cccs4)[C@H]3SC2)cc1`, the Potency result in [1], in experiment [2], in [3], in [4], in experiment [5] and in experiment [6] was “inactive” each time. Further, the Potency result in experiment [12], in [7], in [9], in [10] and in experiment [11] was “inactive” in each case.

As to `C[C@]12C=CC(=O)C=C1[C@@H](F)C[C@@H]1[C@@H]2[C@@H](O)C[C@@]2(C)[C@H]1CC[C@]2(O)C(=O)CO`, the Potency result in experiment [1], in experiment [2], in experiment [3], in experiment [4], in experiment [5] and in experiment [6] was “inactive” in each case. Also, the Potency entry in [12], in [7], in [9], in [10], in experiment [11] and in experiment [13] was “inactive” each time. The Potency result in experiment [14], in [15], in [16], in experiment [19], in [18] and in [20] was “inactive” each time.

As to `CCN1CCN(c2cc3c(cc2F)c(=O)c(C(=O)O)cn3C2CC2)CC1`, the Potency result in experiment [1], in [2], in experiment [3], in [4], in [5] and in experiment [6] was “inactive” in each case. For the same molecule, the Potency entry in experiment [12], in experiment [7], in [8], in experiment [10] and in experiment [11] was “inactive” in each case.

`O=c1ccc2ccccc2o1`: the Potency entry in [1], in experiment [2], in [3], in experiment [4], in experiment [5] and in experiment [6] was “inactive” throughout. In addition, the Potency result in experiment [12], in experiment [7], in experiment [9], in experiment [10] and in experiment [11] was “inactive” in each case.

For `CC(=O)Nc1c(I)cc(I)c(C(=O)O)c1I`, the Potency entry in [1], in experiment [2], in [3], in experiment [4], in [5] and in [6] was “inactive” each time. The Potency entry in [12], in [7], in experiment [9], in [10] and in experiment [11] was “inactive” in each case.

For the molecule `OC[C@H]1O[C@H](O[C@]2(CCl)O[C@H](CCl)[C@@H](O)[C@@H]2O)[C@H](O)[C@@H](O)[C@H]1Cl`, the Potency result in experiment [1], in [2], in [3], in experiment [4], in experiment [5] and in experiment [6] was “inactive” each time. The Potency result in experiment [12], in [7], in experiment [8], in [9] and in experiment [11] was “inactive” throughout.

With `CC(O)C(=O)O` (stereo unspecified), the Potency result in experiment [1], in [2], in experiment [3], in experiment [4], in [5] and in [6] was “inactive” in each case. Moreover, the Potency entry in experiment [12], in experiment [7], in experiment [8], in experiment [9], in [10] and in [11] was “inactive” throughout.

`CC(=O)OCC(=O)[C@@]1(O)[C@H](C)C[C@H]2[C@@H]3CCC4=CC(=O)C=C[C@]4(C)[C@@]3(F)[C@@H](O)C[C@@]21C`: the Potency entry in experiment [1], in experiment [2], in [3], in [4], in [5] and in experiment [6] was “inactive” throughout. In addition, the Potency entry in experiment [12], in experiment [7], in [8], in [9], in [10] and in [11] was “inactive” in each case. In addition, in experiment [19], the Potency entry is “inactive”. For the same molecule, the Potency in [13] was 9270 nM (active); in [14], 29300 nM (active).

Turning to `OC[C@@H](O)[C@@H](O[C@@H]1O[C@H](CO)[C@H](O)[C@H](O)[C@H]1O)[C@H](O)[C@@H](O)CO`, the Potency result in [1], in experiment [2], in experiment [3], in [4], in experiment [5] and in experiment [6] was “inactive” each time. Also, the Potency result in [12], in experiment [7], in experiment [9], in [10] and in experiment [11] was “inactive” throughout.
